Bioassay records: PubChem BioAssay, Buhrlage Lab, Dana-Farber Cancer Institute and Novartis Institutes for BioMedical Research (Cambridge, Mass)
USP17 inh – inhibitors of human USP17 deubiquitinase. Ubiquitin carboxyl-terminal hydrolase 17-like protein 5 (Homo sapiens), A8MUK1. purified USP17, Ub-rhodamine cleavage fluorescence, 3 h. inhibition, % at 50 µM. 6.5% of 47,000 active. AID 1645855, 2021
Target sequence (A8MUK1 whole entry, looked up): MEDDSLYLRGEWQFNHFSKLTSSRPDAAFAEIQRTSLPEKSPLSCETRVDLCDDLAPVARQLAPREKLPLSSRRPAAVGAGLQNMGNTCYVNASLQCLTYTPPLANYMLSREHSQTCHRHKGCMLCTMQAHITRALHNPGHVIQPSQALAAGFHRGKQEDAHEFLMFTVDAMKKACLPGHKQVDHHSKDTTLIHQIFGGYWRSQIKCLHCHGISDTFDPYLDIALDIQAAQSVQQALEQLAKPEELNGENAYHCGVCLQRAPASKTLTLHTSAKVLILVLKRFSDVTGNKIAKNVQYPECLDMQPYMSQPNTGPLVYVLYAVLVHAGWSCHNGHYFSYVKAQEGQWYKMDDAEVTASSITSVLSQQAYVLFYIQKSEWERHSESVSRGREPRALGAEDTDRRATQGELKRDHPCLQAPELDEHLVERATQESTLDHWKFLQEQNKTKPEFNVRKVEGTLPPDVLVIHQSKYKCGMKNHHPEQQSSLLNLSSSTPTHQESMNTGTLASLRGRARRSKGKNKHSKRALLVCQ
USP30 block – inhibitors of human USP30 deubiquitinase. 5.3% of 47,000 active. purified USP30, Ub-rhodamine cleavage fluorescence. Ubiquitin carboxyl-terminal hydrolase 30 (Homo sapiens), Q70CQ3. inhibition, % at 25 µM
Of the large screens only hits and unclear results are named; the others gave an inactive call. Only some compounds are listed: those with a hit (about 9.6% of all), similar ones and a draw of the others. Cut-off read from the data, not from the text of the source: active = inhibition above about 30%; inactive = the rest.

CC1=C(C(=O)OCCc2ccccc2)C(c2ccc3c(c2)OCO3)NC(=O)N1 (stereo not drawn)	USP30 block 38.9
Cc1cc(-c2ccnc3c(C#N)cnn23)c(C)s1	USP17 inh 67
Cc1cccc(NC(=O)C(C)NS(=O)(=O)c2cc(-c3noc(C4CC4)n3)ccc2C)c1 (stereo not drawn)	none
COc1ccc2cc(C(=O)NCCC3=CCCCC3)[nH]c2c1	none
Cc1ccc2nc(-c3ccc(NC(=O)COc4ccc5c(c4)OCO5)cc3)sc2c1	none
CC(C)CCNC(=O)CSc1nc(-c2cccc(Cl)c2)nc2cc(=O)[nH]n12	USP17 inh 42
Cn1ncc2c1CCCN(C(=O)Cc1cccc(F)c1)C2	none
Cc1ccc(S(=O)(=O)c2cnc(SCC(=O)Nc3ccc(Cl)cc3)nc2N)cc1C	USP17 inh 79.8, USP30 block 39.4
COc1ccc(CC(NC(C)=O)C(=O)NC2CCN(c3c(Cc4ccccc4)c(C)nc4ncnn34)CC2)c(OC)c1 (stereo not drawn)	none
Cc1cccc(NC(=O)Nc2ccccc2SCc2cc(=O)n3ccccc3n2)c1	none (no result: USP17 inh)
Cn1c(=O)c2c(-c3ccncc3)cc(-c3ccccc3)nc2n(C)c1=O	none
Cc1cccc(C(=O)NCCc2nc3ccccc3n2Cc2ccccc2F)c1	none
O=C(NCc1nc2ccccc2[nH]1)c1cccc(S(=O)(=O)N2CCc3ccccc32)c1	USP17 inh 31.5, USP30 block 59.1
Cc1nonc1CC(=O)N1CCC(c2onc3c2CC(C)CC3)CC1 (stereo not drawn)	none
Fc1cccnc1CN1CCCC(c2cnc(Nc3ncccn3)cn2)C1 (stereo not drawn)	none
COc1ccccc1[C@]12C[C@H]1CN(C(=O)Nc1ccncc1)c1cccnc1C2=O	USP30 block 33.9
COc1cc(NC(=O)c2nc3ccccc3nc2N2CCOCC2)cc(OC)c1	none
Cc1ccc(-c2cc(C(=O)N3CCC(C)CC3)c(C)[nH]2)cc1	none (no result: USP30 block)
Cc1cccc(-n2nc3c(c2NC(=O)c2ccc(F)c(F)c2)CS(=O)(=O)C3)c1	none (no result: USP17 inh)
O=C(CN1CCCC(c2ccc3cn[nH]c3n2)C1)N1CCOCC1 (stereo not drawn)	none (no result: USP30 block)
Cc1ccc(S(=O)(=O)c2cnc3ccccc3c2N2CCOCC2)cc1	none
CC(NC(=O)c1noc2c1CCc1sccc1-2)c1ccccc1 (stereo not drawn)	none
Fc1cc(F)cc(Nc2ncnc3cc(Cl)ccc23)c1	none
COC(=O)c1ccccc1NC(=O)CSc1nnc(CNc2ccc(F)cc2)n1CC1CCCO1 (stereo not drawn)	USP17 inh 90.4
CC(C)c1cc(NCC2CCCO2)n2nc(-c3cccnc3)nc2n1 (stereo not drawn)	none
Cc1cccc(N2CCN(Cc3cc(=O)n4ccsc4n3)CC2)c1C	none
O=C(NCCc1ccccc1Cl)c1oc(=O)c2ccccc2c1-c1ccccc1	USP30 block 44
CC(NC(=O)c1ccccc1)c1nc(-c2ccc(S(=O)(=O)N3CCCCC3)cc2)no1 (stereo not drawn)	none
Cc1nc(Nc2ccccn2)cc(C2CCCN2C2CCOCC2)n1 (stereo not drawn)	none
CC(=O)c1cc2c(cc1NC(=O)c1cc(S(=O)(=O)N3CCCC3)cn1C)OCO2	none
Cc1cc(=O)oc2cc(OCC(=O)Nc3cc(Cl)ccc3N3CCOCC3)ccc12	USP17 inh 41.7, USP30 block 50.3
COc1ccccc1C(=O)Nc1nc2n(n1)C(c1ccccc1)CC(=O)N2 (stereo not drawn)	none
COc1cccc(NC(=O)Nc2nccn(-c3ccc(F)cc3)c2=O)c1	USP17 inh 54.3
O=C(CCC(=O)N(CC(=O)NC1CCCC1)Cc1ccccc1)Nc1ccccn1	none
O=S(=O)(c1ccc(Cl)cc1)N1CCN(c2ccnc3cc(Cl)ccc23)CC1	USP30 block 30.5
COc1ccc(-c2nc(-c3nnn(-c4ccc(C)cc4)c3C)no2)cc1OC	none
Cc1cccc(Nc2nc(Nc3cc(Cl)cc(Cl)c3)nc(N3CCOCC3)n2)c1	none
Cc1cc(C)c2nc(N3CCCC(C(=O)NCCc4ccc(Cl)cc4)C3)sc2c1 (stereo not drawn)	none
CC(=O)c1cccc(NC(=O)c2cc(-c3cccnc3)n[nH]2)c1	USP17 inh 77.9, USP30 block 85.5
O=C(NCc1ccc(Cl)cc1)c1noc2c1CCc1sccc1-2	none
N#Cc1ccc(N2CCN(S(=O)(=O)c3ccc(Cl)cc3)CC2)cc1	USP30 block 30.9
Cc1ccc(C2CC(=O)c3cnc(NCC4CCCO4)nc3C2)cc1 (stereo not drawn)	none
O=C(Cn1ccc2ccn(Cc3ccccc3)c2c1=O)NC1CCCC1	USP17 inh 39
O=C(Nc1ccc(F)cc1F)Nc1nccn(-c2cccc(F)c2)c1=O	none
CC(=O)Nc1cccc(C(=O)N(Cc2ccco2)C2(C(=O)Nc3c(C)cccc3C)CCCCC2)c1	none
CCOc1ccc2[nH]c(=O)c(-c3nc4cc(C)ccn4c3NC(C)(C)C)cc2c1	none
COc1ccc(Cl)cc1Nc1ncnc2sccc12	USP17 inh 52 (no result: USP30 block)
CCCn1c(=O)c2nscc2n(CC(=O)Nc2ccc(F)c(F)c2)c1=O	none
CN(C(=O)c1noc2c1CCCCC2)c1ccccc1F	none (no result: USP30 block)
CCC1CCCCN1S(=O)(=O)c1ccc(C(=O)Nc2ccc(S(N)(=O)=O)cc2)cc1 (stereo not drawn)	USP17 inh 60.0, USP30 block 75.8
Cc1nnc(-c2nnc(NCc3ccc(Cl)cc3)c3ccccc23)o1	USP17 inh 52, USP30 block 37
CCOc1ccccc1C1c2[nH]c3ccccc3c2C[C@H]2C(=O)N(CCN3CCOCC3)CC(=O)N12 (stereo partly drawn)	none
COc1ccccc1CNc1nnc(-c2nc(C3CC3)no2)c2ccccc12	USP30 block 34.4
Cc1nc(-c2ccc3c(c2)nnn3CCN2CCCCC2)no1	none
COc1ccc2c(c1)OC1COc3cc(OC)c(OC)cc3C1C2=O (stereo not drawn)	none
CC(=O)c1cc2c(cc1NC(=O)c1oc3c(c1C)-c1[nH]ncc1CC3)OCO2	USP17 inh 43
CSc1cccc(NC(=O)c2cnn(-c3ccccn3)c2C(C)C)c1	none
CC(=O)OCCc1c(C)nc2c(C#N)cnn2c1N1CCCC1	none
Fc1ccccc1N1CCN(c2ncc3c(n2)CCN(Cc2ccccn2)C3)CC1	USP17 inh 50.6
Cc1cc(NCCC(=O)Nc2ccc(F)cc2)n2nc(-c3cccnc3)nc2n1	none
Cc1cc(N2CCN(c3ncccn3)CC2)nc2ccc(NC(=O)C3CC3)cc12	none
O=C(Cn1c(=O)c2ccccc2n(CC(=O)Nc2ccc(Br)cc2)c1=O)NCc1ccco1	USP17 inh 31.1
CC1Oc2ccc(NC(=O)c3cccc(NC(=O)c4cccs4)c3)cc2NC1=O (stereo not drawn)	USP17 inh 38.3
CCOC(=O)C(Cc1ccccc1)NC(=O)Cn1nnc(-c2ccccc2)n1 (stereo not drawn)	USP30 block 35.1
CCOc1ccccc1NC(=O)C1CC(=O)NC(Nc2ccccc2)=N1 (stereo not drawn)	none
O=C(CSc1ncnc2c1sc1nc(-c3ccccc3)c3c(c12)CCC3)Nc1ccc(Cl)cc1Cl	none
CCc1ccccc1NS(=O)(=O)c1c(C)[nH]c(C)c1-c1nc(C)no1	none
O=C(c1cc(F)ccc1Br)N1CCN(Cc2cc(=O)n3ccccc3n2)CC1	none (no result: USP17 inh)
N#Cc1cccc(C(=O)Nc2cccc(Oc3ccccc3)c2)c1	none
CN1CCC(C(=O)N2CCC[C@@H]3[C@H]2C/C=C/Cc2ccccc2OCC(=O)N3C)CC1	none
O=C(CN1C(=O)CC(c2ccccc2)=Nc2ccccc21)NCc1ccccc1Cl	none
O=C(c1ccc2cc[nH]c2c1)N1CCOC2(COCCN(CC3CC3)C2)C1 (stereo not drawn)	none
